Rows were chosen to be rich in hits. Some 0.84% of all compounds tested hit in one or more screens of this group.
PPARg SRC3 recr: PPARgamma agonists recruiting SRC-3 coactivator, primary screen, biochemical; Peroxisome proliferator-activated receptor gamma (Homo sapiens), P37231; biochemical PPARgamma/SRC-3 coactivator recruitment assay; activation, % at 8 µM; actives 0.26% (n = 200,000); in the data active means activation above about 23%;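 further: 0% = DMSO and 100% = reference agonist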
Target sequence (P37231 whole entry, looked up): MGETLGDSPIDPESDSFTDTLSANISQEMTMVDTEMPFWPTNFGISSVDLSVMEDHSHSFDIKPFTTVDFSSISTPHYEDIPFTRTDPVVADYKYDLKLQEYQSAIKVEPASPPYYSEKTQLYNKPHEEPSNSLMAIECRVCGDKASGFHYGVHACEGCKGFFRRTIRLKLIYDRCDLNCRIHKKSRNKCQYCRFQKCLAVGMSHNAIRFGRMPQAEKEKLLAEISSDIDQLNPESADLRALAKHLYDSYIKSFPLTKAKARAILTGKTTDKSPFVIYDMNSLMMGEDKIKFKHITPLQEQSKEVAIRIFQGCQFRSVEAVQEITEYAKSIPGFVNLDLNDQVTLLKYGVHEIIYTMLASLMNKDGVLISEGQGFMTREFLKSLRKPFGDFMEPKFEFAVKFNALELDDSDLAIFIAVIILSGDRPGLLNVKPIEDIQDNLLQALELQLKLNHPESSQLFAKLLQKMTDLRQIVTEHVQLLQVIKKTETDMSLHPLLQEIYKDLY
SRC3 TRFRET art: TR-FRET detection interference compounds, artefact control for PPARgamma SRC-3 recruitment agonists, biochemical, TR-FRET ratio. TR-FRET ratio at 8 µM. TR-FRET artefact counter-screen, PPARgamma/SRC-3 format; active compounds read high. actives 0.39% (n = 99,000). AID 1048, 2008
PPARg SRC2 recr: agonists of PPARg-SRC-2 recruitment, primary screen, biochemical, HTS. Peroxisome proliferator-activated receptor gamma (Homo sapiens), P37231. PPARgamma LBD-SRC-2 recruitment. activation, % at 8 µM. actives 0.34% (n = 200,000); in the data active means activation above about 22%;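 further: 0% = vehicle and 100% = reference agonist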
SRC1 TRFRET art: TR-FRET detection interference compounds, primary screen, artefact control for PPARgamma SRC-1 recruitment agonists, biochemical, TR-FRET emission ratio; actives 0.34% (n = 99,000); TR-FRET detection artefact counter-screen; active compounds read high; AID 1051, 2008; TR-FRET ratio at 8 µM; in the data active means TR-FRET ratio above about 2300
TR-FRET SRC-2 ct: TR-FRET signal artefacts, primary screen, artefact control for PPARgamma SRC-2 agonist project, biochemical. TR-FRET artefact counter-screen; active compounds read high. TR-FRET ratio at 8 µM. actives 0.4% (n = 200,000). AID 1049, 2008
PPARg SRC1 recr: PPARgamma agonists recruiting SRC-1 coactivator, primary screen, biochemical; Peroxisome proliferator-activated receptor gamma (Homo sapiens), P37231; PPARgamma-SRC-1 coactivator recruitment biochemical assay; activation, % at 8 µM; actives 0.41% (n = 200,000); AID 631, 2007; in the data active means activation above about 19%;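 further: 0% = DMSO and 100% = reference agonist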
* marks the source's active call; other numbers are inactive results; x = no result shown. Unless noted, no stated cut-off is given here; in the data, active means TR-FRET ratio above about 2000; inactive means the rest.

SMILES	PPARg SRC3 recr	SRC3 TRFRET art	PPARg SRC2 recr	SRC1 TRFRET art	TR-FRET SRC-2 ct	PPARg SRC1 recr
O=C(c1cc(COc2ccc(F)cc2Cl)on1)N1CCC(OCc2cccnc2)CC1	4.1	1604	4.0	2026	1728	9.4
COc1ccc(OC)c(-c2c3c([nH]c(=S)c2C#N)CCCC3)c1	7.9	2033	16.3	2339*	1970	17.5
COCC(=O)N1CCN(c2cccc(Cl)c2)CC1	2.5	1408	2.8	1743	1364	-2.9
COc1ccccc1/C=C/C(=O)NCc1cccnc1	0.9	1767	3.9	1886	1729	1.8
O=C(CCSCc1ccccc1Cl)NCc1cccs1	-4.7	1723	1.7	2618*	1617	27.9*
Cc1ccc(N=Nc2c(N)n(-c3ccccc3)[nH]c2=O)cc1	25.8*	x	8.5	x	1609	6.8
O=C(CCSCc1ccccc1F)NCc1cccs1	-0.3	1522	-2.9	1774	1317	-7.4
Cc1ccc2cc(C#N)c(NCc3ccccc3)nc2c1	17.9	2317*	17.1	2504*	1722	18.8
S=c1[nH]nc(-c2ccc(Cl)cc2)n1-c1ccc2c(c1)OCCO2	12.7	1832	21.3	2170	1817	16.9
CC1=C(C(=O)Nc2ccccc2)C(c2cccs2)NC(=O)N1 (stereo not drawn)	1.0	1754	-3.1	1788	1474	-4.7
COc1ccccc1-c1noc(-c2ccccc2C(=O)Nc2cccnc2)n1	-10.6	x	-6.5	x	1476	1.1
CCc1cc2c(=O)n(CCC(C)C)c(=S)[nH]c2s1	10.0	1765	8.5	2042	1976*	11.3
Nc1nccc(-c2cccs2)n1	4.5	1787	4.7	2012	2014*	-2.4
O=C(c1cc2sccc2n1Cc1ccccc1)N1CCc2ccccc21	6.4	x	2.7	x	2447*	6.1
COc1ccc(C(=O)NCc2ccc3c(c2)cc(C)n3C)cc1OC	-2.9	1606	5.8	1553	1671	-6.7
CC(C)NC(=O)COC(=O)c1cccc(NS(=O)(=O)/C=C/c2ccccc2)c1	2.9	1709	21.9*	1751	1606	-1.7
O=C(c1cc2sccc2n1Cc1ccccc1)N1CCN(c2nc3ccccc3s2)CC1	11.3	x	7.8	x	2570*	6.8
Cc1ccc(NC(=S)N2CCN(C3CCCCC3)CC2)cc1	-7.0	x	-3.7	x	1499	-0.8
COc1ccc(OC)c(/C=N\NC(=O)CC(=O)NCCc2ccccc2)c1	4.3	1704	9.5	2318*	1584	6.6
O=C(O)c1ccc(Cl)c(NC(=S)NC(=O)c2ccccc2[N+](=O)[O-])c1	0.6	1563	4.3	1743	1473	-4.2
O=C(c1ccccc1)c1cnc(-c2ccc(Cl)cc2)s1	-1.2	x	-5.6	x	1816	28.6*
Cc1sc(-n2c(C)cc(/C=N/n3cnnc3)c2C)c(C#N)c1C	29.5*	x	5.7	x	1511	6.0
CCOC(=O)c1ccc(NC2=CC(=O)CC(c3ccco3)C2)cc1 (stereo not drawn)	2.0	1806	14.5	2177	2006*	7.3
O=C(CSc1ncnc2ccccc12)Nc1cc(S(=O)(=O)N2CCCCC2)ccc1Cl	3.4	2968*	-5.3	2201	2930*	0.2
COc1ccc(-c2c3c([nH]c(=S)c2C#N)CCC3)cc1	107.7*	x	85.8*	x	4167*	63.7*
SMILES	PPARg SRC3 recr	SRC3 TRFRET art	PPARg SRC2 recr	SRC1 TRFRET art	TR-FRET SRC-2 ct	PPARg SRC1 recr
Cc1cc(C)nc(SCc2nnc(SCC(N)=O)o2)n1	0.6	1555	-2.5	2064	1452	7.5
Cn1c(=O)cc(OCCCC(=O)N2CCCCC2)c2ccccc21	10.6	x	17.7	x	1780	2.3
COc1cccc(/C=N/NC(=O)CC(=O)NCCc2ccc(OC)c(OC)c2)c1	11.0	x	5.0	x	1552	-1.3
CCOc1ccc(S(=O)(=O)c2c(C(=O)c3ccccc3)cnc3cc4c(cc23)OCCO4)cc1	-5.7	2180*	-3.9	2111	1938	6.6
COc1cc(C2Nc3ccc4ncccc4c3C3=C2C(=O)CCC3)ccc1O (stereo not drawn)	1.8	1541	11.3	1802	1731	6.3
N#C/C(=C\c1cccc2ccccc12)c1nn(-c2ccccc2)c(N)c1C#N	15.7	x	16.6	x	1650	18.9*
CC(C)CNS(=O)(=O)c1cc(C(=O)OCC(=O)c2ccc3c(c2)OCCO3)c(Cl)cc1Cl	-1.9	2107*	-2.9	2142	1804	-1.0
Cc1cc(C)c2c(c1)NC(c1cc3c(cc1Br)OCO3)C1CC=CC21 (stereo not drawn)	-0.2	1516	5.6	3042*	1654	44.9*
O=C1COc2ccc(C(=O)COC(=O)C3CCN(S(=O)(=O)c4cccs4)CC3)cc2N1	16.8	x	12.2	x	1626	10.0
CC1=C(C(=O)Nc2ccc(F)c(F)c2)C(c2cccs2)NC(=S)N1 (stereo not drawn)	8.2	1907	16.1	2450*	1973*	16.7
Cc1ccc2nsnc2c1NC(=O)c1cncc(Br)c1	-2.5	1486	-10.8	1628	1582	3.2
CCCc1nc2ccc(NC(=O)NCCC(=O)OCC)cc2c(=O)n1Cc1cccc(Cl)c1	0.0	x	4.8	x	1646	6.1
Cc1ccc(-n2ncc(Br)c(Br)c2=O)cc1	17.6	1996	16.7	2278	1799	15.7
CSc1ccccc1NC(=O)c1cc2ncc(Br)cn2n1	3.1	2070*	6.3	2400*	1853	18.7
CN(C)S(=O)(=O)c1ccc(Cl)c(NC(=O)c2ccncc2)c1	-5.1	1512	1.3	1736	1575	-3.4
CSc1ccc(/C=C/C(=O)c2ccc(NC(=O)Cc3ccccc3)cc2)cc1	10.4	x	3.2	x	2038*	4.8
Cc1nc(NCCc2ccccc2F)c(C#N)c(C)c1[N+](=O)[O-]	0.6	x	4.0	x	1561	2.2
CCOc1cccc2cc(C(=O)Nc3cc(C)on3)c(=O)oc12	3.1	x	6.4	x	1720	37.8*
CC(=O)c1cccc(NC(=O)COc2ccccc2C(=O)c2cc(C#N)c(=O)n(C3CCCCC3)c2)c1	0.9	1952	1.9	1806	1658	0.0
CCN(CC)c1ccc(NC(=O)c2ccccc2)cc1S(=O)(=O)Nc1ccccc1OC	2.9	2080*	-5.4	2017	1639	5.5
CNc1ccc(Oc2nc([N+](=O)[O-])nn2C)cc1	2.7	1520	1.6	1942	1634	6.0
O=C(COC(=O)c1cc(-c2cccc3ccccc23)nc2ccccc12)NC1CCS(=O)(=O)C1 (stereo not drawn)	9.7	2043	10.2	2123	1761	8.9

Screening results deposited in PubChem BioAssay by The Scripps Research Institute Molecular Screening Center.
